Bioassay records deposited in PubChem BioAssay by National Center for Advancing Translational Sciences (NCATS).
HT1080 IDH1KD tx: HT-1080 IDH1 knockdown cell toxicity (counter line). HT-1080 IDH1 knockdown viability, ATP luminescence, 48 h. Potency, µM (top dose mostly 46.1 µM), for the others: at the highest dose activity, negative = toxicity, actives largely listed as cytotoxic. actives 2% (n = 360,000);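 also: 0% = DMSO wells and -100% = cell-free medium wells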
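Viability of IDH1-knockdown HT-1080 fibrosarcoma cells was assessed by CellTiter-Glo after 48 h at 37 °C with titrated compound; concentration-effect curves were classified by fit quality and response size.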
SW480 rerep: DNA re-replication induction in SW480 cells | SW480 DNA re-replication, Hoechst DNA content imaging, 48 h | Potency, µM (titrated, usually from 46.1 µM), for inactives: top-dose re-replication activation, actives largely listed as activators | actives 1.8% (n = 340,000) | AID 624297; also: % of control where 0% means no effect; nearly all actives have a fitted effect of over 55% in size
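Cells (250 per well) received 23 nL compound or DMSO by pin tool and were kept 48 hr at 37 C, 5% CO2. Nuclei were then stained with Hoechst for 40 min and scanned for DNA content.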
MCF10A rereplic: inducers of DNA re-replication in MCF 10A breast cells; MCF 10A DNA re-replication, Hoechst nuclear intensity, 48 h; Potency, µM (highest dose often 46.1 µM), inactives show top-dose activity, positive = re-replication, hits mostly activators; actives 2.9% (n = 350,000); AID 624296; also: % of control where 0% means no effect; nearly all actives have a fitted effect of over 50% in size
KB-V1 MDR tox: kills drug-selected multidrug resistant KB-V1 cells; KB-V1 MDR cells viability, CellTiter-Glo, 72 h; Potency, µM (series often up to 46.1 µM), hits mostly cytotoxic; actives 3.4% (n = 400,000); also: % is scaled to controls: 0 for no effect and ±100 for the full control effect; nearly all actives have a fitted effect of over 60% in size
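Luminescent ATP read-out (CellTiter-Glo, 10 min) measures survival of drug-selected KB-V1 MDR cells after 72 h, 37 degrees C compound exposure. Medium: phenol-red-free DMEM, 10% FBS. Values from fitted concentration-response curves.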
HT1080NT lethal: kills 2HG-producing HT-1080-NT fibrosarcoma cells; HT-1080-NT fibrosarcoma viability, CellTiter-Glo ATP luminescence, 48 h; AID 686970; Potency, µM (titrated, usually from 46.1 µM), inactives show top-dose activity, negative = less viability, usual class: cytotoxic; actives 1.6% (n = 360,000);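 also: NT is the 2HG producing partner of a matched IDH1 knockdown line; 0% = DMSO-treated cells and -100% = media-only wells without cells; nearly all actives have a fitted effect of over 55% in size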
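A 48-hour cytotoxicity screen used HT-1080-NT cells plated 2 hours before compound delivery. ATP-based CellTiter-Glo luminescence measured viability, normalized to DMSO and no-cell controls.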
KB-3-1 tox: KB-3-1 parental cell cytotoxicity | KB-3-1 viability, CellTiter-Glo ATP luminescence, 72 h | Potency, µM (top dose mostly 46.1 µM), usual class: cytotoxic | AID 1347075 | actives 1.4% (n = 400,000); also: % is scaled to controls: 0 for no effect and ±100 for the full control effect; nearly all actives have a fitted effect of over 60% in size
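Multi-concentration cytotoxicity screen in KB-3-1 cells grown in DMEM lacking phenol red with 10% FBS. After 72 h at 37 °C with compound, ATP-dependent luminescence was recorded.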
* marks the source's active call; other numbers are inactive results; i = inactive; ? = inconclusive; nt = not tested or not shown; [ ] = remark or other dose. Sampled rows, rich in hits. Any-hit rate of the full collection: about 8%. Calls follow the shape of the dose curve; as a rule, active = well fitted curve in the direction sought with a large enough effect; inconclusive = small, poorly fitted or top-dose-only effect, or another doubt; inactive = no such curve, though single readings can be large; an effect the other way counts as inactive or inconclusive. Potency is read from the fitted curve at half-maximal effect.

SMILES	HT1080 IDH1KD tx	SW480 rerep	MCF10A rereplic	KB-V1 MDR tox	HT1080NT lethal	KB-3-1 tox
OC(CNCC1CCCO1)Cn1c2ccc(Cl)cc2c2cc(Cl)ccc21 (stereo unspecified)	?	19%	?	?	26µM*	?
S=c1[nH]nc(-c2ccc3ccccc3n2)n1-c1ccccc1	-5%	-6%	23%	23µM*	-3%	i
N#Cc1nc(/C=C/c2ccc(F)cc2)oc1N1CCN(c2ccccc2)CC1	nt	nt	nt	i	nt	i
Cc1cc2nn(-c3ccc(F)cc3)nc2cc1N	-18%	21µM*	21µM*	i	-22%	i
CC(=O)Nc1ccc(-c2ccnc3c2CC(C(=O)Nc2ccc4c(c2)OCO4)O3)cc1 (stereo unspecified)	15µM*	nt	nt	?	?	?
Cc1nn2c(-n3ccnc3)c3c(nc2c1-c1ccccc1)CCC3	1%	-4%	-1%	?	-1%	i
Cc1ccc(-c2cn3nc(N4CCC(C(=O)Nc5ccccc5C)CC4)sc3n2)cc1	nt	nt	nt	i	nt	i
O=C(c1ccc2c(=O)n(-c3ccccc3)c(=S)[nH]c2c1)N1CCCCC1	-27%	-3%	?	?	-27%	7.3µM*
CC1(c2cccc3ccccc23)OC(=O)c2ccccc21 (stereo unspecified)	?	11%	?	18µM*	-4%	?
O=C(CCCn1c(=S)[nH]c2cc3c(cc2c1=O)OCO3)N1CCN(c2ccccc2)CC1	1%	-8%	1%	i	5%	i
CNc1nc(SCc2ccc(C)cc2)nc2c1CCCC2	?	-1%	15µM*	i	?	i
CCOC(=O)c1sc(NC(=O)c2ccc(S(=O)(=O)N3CCCCC3)cc2)nc1-c1ccccc1	12%	-3%	-6%	?	11%	i
CCc1ccc2[nH]c(=O)c(CN(Cc3ccco3)S(=O)(=O)c3ccc4c(c3)OCCO4)cc2c1	7%	-1%	18%	i	23%	i
O=C(CCNS(=O)(=O)c1ccccc1)N1CCCCCCC1	3%	-28%	-9%	i	1%	i
CCC(C)[C@@H](NC(=O)OC(C)(C)C)c1nnc(S(=O)(=O)Cc2cccc(C)c2)o1 (stereo partly specified)	-21%[9.24 µM]	?	16µM*	i	18µM*	i
CCCNC(=O)CCn1nc(-c2ccc(C)cc2)c2ccccc2c1=O	2%	2%	2%	i	1%	i
Cc1cc(C)c(OCC(=O)Nc2ccccc2N2CCCCC2)c(C)c1	-14%	?	17%	16µM*	-3%	i
Cc1ccc(NC(=O)CN2CCN(S(=O)(=O)c3ccc(C(C)C)cc3)CC2)cc1F	nt	nt	nt	?	nt	i
COc1ccc2c(C)nc(Nc3nc(-c4ccccc4)cc(=O)[nH]3)nc2c1	?	3.7µM*	4.6µM*	?	?	4.6µM*
O=C(COc1ccc(S(=O)(=O)NC2CCCCC2)cc1Cl)Nc1ccc2c(c1)OCO2	?	2%	?	10µM*	?	?
CCc1c(C)sc(NC(=O)c2cnn3cccnc23)c1C#N	0%	-4%	-26%	i	21%	i
COc1ccc(NC(=O)c2cccc(S(=O)(=O)Nc3ccc(Br)cc3)c2)cn1	?	-4%	?	?	?	12µM*
COc1ccccc1CCC(=O)Nc1ccc2c(c1)c(=O)n(C)n2Cc1ccc(F)cc1	5.8µM*	nt	nt	?	3.3µM*	8.2µM*
CCNC(=O)N(CC)C[C@H]1N[C@@](C)(C(=O)OC)[C@H]2C(=O)N(Cc3ccccc3)C(=O)[C@@H]12	-1%	0.23µM*	-5%	i	0%	i
Cc1nc(Cl)sc1C(=O)Nc1cc(F)cc(F)c1	?	0%	?	i	?	?
SMILES	HT1080 IDH1KD tx	SW480 rerep	MCF10A rereplic	KB-V1 MDR tox	HT1080NT lethal	KB-3-1 tox
CN(Cc1ccccc1)C(=O)CSc1nc2c(c(C(F)(F)F)n1)CCc1ccccc1-2	1%	-6%	19%	?	0%	18µM*
Oc1ccc(Nc2nc(N3CCCC3)c3ccccc3n2)cc1	?	?	?	i	?	9.2µM*
Cc1ccc2nc(N/N=C/c3ccccc3C#N)nc(-c3ccccc3)c2c1	-6%	?	13µM*	?	1%	i
COC(=O)Cn1c(=O)c2c(n(Cc3ccccc3)c1=O)N/C(=C/c1ccc(Br)cc1)C2=O	-13%	?	4.6µM*	?	-4%	?
CC1CCCCN1C(=O)COC(=O)CSc1ccc(C(N)=O)cc1[N+](=O)[O-] (stereo unspecified)	1%	6.5µM*	?	i	7%	i
Cc1onc(-c2ccccc2Cl)c1C(=O)NC(=S)Nc1ccc(C(C)C)cc1	9%	-7%	4%	i	18%	i
CCOc1ccc2nc(NS(=O)(=O)Cc3ccccc3)sc2c1	6.5µM*	?	0.23µM*	?	5.8µM*	?
CC(=O)c1cccc(NC(=O)c2cccc(S(=O)(=O)N3CCOCC3)c2)c1	5%	-1%	11%	i	2%	i
Cc1ccc(N(CC(=O)Nc2ccc3c(c2)OCCO3)S(=O)(=O)c2c(C)noc2C)cc1	-10%	-1%	-3%[9.22 µM]	?	-15%	i
CCCCCc1c(-c2cccc(Cl)c2)ncn1CCc1ccccc1OC	-15%	nt	nt	?	-18%	i
O=c1[nH]c(CN(CCc2ccccc2)S(=O)(=O)c2ccc(Cl)cc2)nc2ccccc12	-18%	?	-38%	3.3µM*	-6%	i
COC(=O)CC1=NN(c2ccccc2)C(=O)/C1=C\c1ccc(OC)cc1	20%	16%	18%	i	15%	i
CCN(CC)c1ccc(NC(=O)CN(C)Cc2cccs2)cc1	-2%	10%	6%	?	-8%	i
O=C(CNC(=O)c1ccco1)OCc1cccc(Cl)c1	17%	-3%	0%	i	19%	i
Cc1nn(Cc2ccccc2Cl)c2sc(C(=O)NCCCn3ccnc3)cc12	-23%	0%	?	i	-3%	i
OC1CCCN(CC(O)COC(c2ccc(F)cc2)c2ccc(F)cc2)C1 (stereo unspecified)	-18%	1%	3%	i	?	i
Cn1c2ccccc2c(=O)c2ccc(F)cc21	2%	16µM*	?	?	7%	i
O=C(NC(Cc1ccccc1)C(=O)OCC(=O)N1CCc2ccccc21)c1ccco1 (stereo unspecified)	5%	-13%	-6%	i	-2%	i
O=C(Nc1ccccc1)OCCOc1ccc(Br)cc1	1%	22%	18µM*	i	10%	i
